{"source": "PubChem BioAssay (NCATS)", "note": "Where “and” joins values, the source holds several entries; their conditions need not be identical. Equal entries are not always repeated. Results filed as inconclusive are left out. Where a structure was tested more than once in an assay, its records may differ in their call. Calls of active or inactive are those of the source. The call rests on the fitted dose curve. Potency means the concentration at half of the fitted maximal effect."}
{"biological_target": "Cytochrome P450 1A2 (Homo sapiens) (UniProt P05177)", "sequence (P05177 whole entry, looked up)": "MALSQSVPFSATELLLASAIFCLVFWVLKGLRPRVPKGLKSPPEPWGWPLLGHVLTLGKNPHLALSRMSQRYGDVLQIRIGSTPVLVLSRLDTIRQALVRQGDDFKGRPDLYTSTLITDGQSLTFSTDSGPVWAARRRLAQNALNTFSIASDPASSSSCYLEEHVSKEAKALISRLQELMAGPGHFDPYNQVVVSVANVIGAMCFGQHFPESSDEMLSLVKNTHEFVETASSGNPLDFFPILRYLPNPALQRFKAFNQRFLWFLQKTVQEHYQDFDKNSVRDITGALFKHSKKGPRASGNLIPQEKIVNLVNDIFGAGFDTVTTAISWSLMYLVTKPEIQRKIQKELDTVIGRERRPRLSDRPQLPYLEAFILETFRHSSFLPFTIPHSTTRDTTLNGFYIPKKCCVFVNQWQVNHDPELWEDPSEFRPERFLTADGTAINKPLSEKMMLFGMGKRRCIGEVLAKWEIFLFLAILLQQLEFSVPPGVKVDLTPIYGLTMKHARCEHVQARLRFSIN", "experiment": "p450-cyp1a2 (AID 410)", "settings": "recombinant CYP1A2, luciferin-ME demethylation, luminescence; series mostly up to 57 µM", "description": "The P450 gene superfamily is involved in metabolism and the clearance of xenobiotics. This assay used human CYP1A2 to measure the demethylation of luciferin 6' methyl ether (Luciferin-ME; Promega-Glo) to luciferin. The luciferin is then measured by luminescence after the addition of a luciferase detection regeant. Luciferin-ME concentration in the assay was equal to its Km for CYP1A2.\nNCGC Assay Protocol Summary:\nTwo uL of enzyme and substrate mix (final concentrations: 20nM CYP1A2, 100uM Luciferin-ME, 100mM KPO4) were dispensed into a white, solid bottom 1536-well microtiter plate. 23nL of compound was transferred by a pin tool. The plate was incubated at room temperature for 10 min. Two uL of an NADPH regeneration solution (Promega supplied reagent) was dispensed and the reaction was allowed to continue for 60 min at room temperature. Then the reaction was stopped by reconstituted detection reagent. After another 20 min of incubation the plate was read on the ViewLux (Perkin Elmer) at 60 sec exposure and 2x2 binning. This protocol was carried out with Promega-Glo reagents and further information can be found at http://www.promega.com/tbs/tb325/tb325.pdf. Data were normalized to the to AC100 inhibition (57 uM furafylline)."}
{"smiles": "COCCn1c(=O)c(-c2cccc(C#N)c2)nc2cnc(Nc3ccccc3)nc21", "Potency": "2.51 µM (active)"}
{"smiles": "O=C(c1cccc(F)c1)N1CCC2(CCCN(c3cccc(-c4ccccc4)c3)C2)CC1", "Potency": "15.8 µM (active)"}
{"smiles": "COc1ccccc1CNc1cc(-c2ccc(C(=O)N(C)C)cc2)ncn1", "Potency": "7.94 µM (active)"}
{"smiles": "CC(C)CN1CC[C@@]2(CCCN(C(=O)c3cc(C(F)(F)F)cc(C(F)(F)F)c3)C2)C1", "Potency": "25.1 µM (active)"}
{"smiles": "COc1ccccc1CN1CC[C@@]2(CCCN(C(=O)c3cc(C(F)(F)F)cc(C(F)(F)F)c3)C2)C1", "Potency": "15.8 µM (active)"}
{"smiles": "COCCNc1ncnc2ccc(-c3c(C)noc3C)cc12", "Potency": "3.98 µM (active)"}
{"smiles": "COc1cccc(Cn2c(=O)c(-c3cn(C)c4ccccc34)nc3cncnc32)c1", "Potency": "1 µM (active)"}
{"smiles": "N#Cc1ccc(CN2CCC3(CC2)CCN(C(=O)c2csnn2)CC3)cc1", "Potency": "inactive"}
{"smiles": "COc1ccc(NC(=O)N2CCCC3(CCN(C(=O)c4ccc(OC)cc4)CC3)C2)cc1", "Potency": "inactive"}
{"smiles": "Cc1cnc(CNc2nc(-c3ccc(N(C)C)cc3)nc3ccccc23)cn1", "Potency": "3.16 µM (active)"}
{"smiles": "CC(C)(O/N=C(\\C(=O)N[C@@H]1C(=O)N2C(C(=O)[O-])=C(C[n+]3ccccc3)CS[C@@H]12)c1csc(N)n1)C(=O)O", "Potency": "inactive"}
{"smiles": "CC(=O)N1CCC2(CCCN(Cc3ccccc3)C2)CC1", "Potency": "inactive"}
{"smiles": "O=C(O)[C@H]1CCCN(CCC=C(c2ccccc2)c2ccccc2)C1", "Potency": "inactive and 31.6 µM (active)"}
{"smiles": "c1ccc(C(c2ccccc2)N2CC[C@@]3(CCCNC3)C2)cc1", "Potency": "inactive"}
{"smiles": "Cc1ccccc1-c1cncnc1Nc1ccccc1", "Potency": "15.8 µM (active)"}
{"smiles": "O=C(c1cc(C(F)(F)F)cc(C(F)(F)F)c1)N1CCC2(CCN(Cc3ccccc3)CC2)CC1", "Potency": "inactive"}
{"smiles": "COc1ccccc1CN1CCCC2(CCN(C(C)=O)CC2)C1", "Potency": "25.1 µM (active)"}
{"smiles": "CS(=O)(=O)N1CCC2(CC1)CN(c1ccc(-c3ccccc3)cc1)C2", "Potency": "inactive"}
{"smiles": "Cc1noc(C)c1-c1nccc(NC2CC2)n1", "Potency": "0.1 µM (active)"}
{"smiles": "CCNc1ncc2nc(CCc3ccccc3)c(=O)n(Cc3ccc(F)cc3)c2n1", "Potency": "3.16 µM (active)"}
{"smiles": "O=C(c1csnn1)N1CCC2(CCCN(c3ccc(-c4ccccc4)cc3)C2)CC1", "Potency": "inactive"}
{"smiles": "CC(=O)NCCNc1ncnc2ccc(-c3ccccc3C)cc12", "Potency": "0.631 µM (active)"}
{"smiles": "O=C(c1cccc(F)c1)N1CCC2(CC1)CCN(c1ccc(-c3ccccc3)cc1)CC2", "Potency": "inactive"}
{"smiles": "C[C@@H]1CCC[C@H](C)N1NC(=O)c1ccc(Cl)c(S(N)(=O)=O)c1", "Potency": "inactive"}
{"smiles": "O=c1c(-c2ccc(Cl)cc2)nc2cnc(N3CCOCC3)nc2n1Cc1ccc(F)cc1", "Potency": "inactive"}
{"smiles": "COc1ccc(C(=O)N2CCC[C@@]3(CCN(Cc4ccccc4)C3)C2)cc1", "Potency": "12.6 µM (active)"}
{"smiles": "Clc1ccccc1-c1nccc(NCc2ccccc2)n1", "Potency": "3.16 µM (active)"}
{"smiles": "CN(Cc1ccco1)c1nc(-c2cccc(C#N)c2)nc2ccccc12", "Potency": "0.1 µM (active)"}
{"smiles": "Cc1cnc(CNc2ncnc3ccc(-c4cccc(NS(C)(=O)=O)c4)cc23)cn1", "Potency": "3.98 µM (active)"}
{"smiles": "O=C(c1cnccn1)N1CCC2(CCCN(C(c3ccccc3)c3ccccc3)C2)CC1", "Potency": "20 µM (active)"}
{"smiles": "O=C(Oc1ccccc1)N1CCC2(CCCN(c3ncccn3)C2)CC1", "Potency": "10 µM (active)"}
{"smiles": "COc1ccc2[nH]cc(CCNc3ncnc4ccc(-c5ccc(C(=O)N(C)C)cc5)cc34)c2c1", "Potency": "12.6 µM (active)"}
{"smiles": "OCCN1CCN(CC/C=C2\\c3ccccc3Sc3ccc(C(F)(F)F)cc32)CC1", "Potency": "7.94 µM (active) and 5.01 µM (active)"}
{"smiles": "O=C(c1ccco1)N1CCC[C@@]2(CCN(c3cccc(-c4ccccc4)c3)C2)C1", "Potency": "15.8 µM (active)"}
{"smiles": "c1nc(NCCN2CCOCC2)c2cc(-c3ccoc3)ccc2n1", "Potency": "12.6 µM (active)"}
{"smiles": "Cc1cccc(CNc2cc(-c3ccccc3Cl)ncn2)c1", "Potency": "3.16 µM (active)"}
{"smiles": "Cc1ccccc1-c1ccc2ncnc(N3CCNCC3)c2c1", "Potency": "3.16 µM (active)"}
{"smiles": "CN(C)c1ncc2nc(-c3ccccc3)c(=O)n(C3CC3)c2n1", "Potency": "2.51 µM (active)"}
{"smiles": "CC(=O)OCC1=C(C(=O)O)N2C(=O)[C@@H](NC(=O)Cc3cccs3)[C@@H]2SC1", "Potency": "inactive"}
{"smiles": "COc1cccc(Cn2c(=O)c(CCc3ccccc3)nc3cnc(N4CCNCC4)nc32)c1", "Potency": "12.6 µM (active)"}
